Source: PubChem BioAssay (NCATS)
Results filed as inconclusive are left out. Activity calls are given as the source filed them. The call rests on the fitted dose curve; in most records, active means well fitted inhibition curve with a large enough effect; inconclusive means small, poorly fitted or top-dose-only effect; inactive means flat fitted curve, though single readings scatter.

What follows are molecules tested against Calcium and integrin-binding protein 1 (Homo sapiens) (UniProt Q99828) (assay: Primary qHTS for Identification of Calcium Integrin Binding Protein 1 (CIB1) Competitor (AID 1508620;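 further: GST tagged CIB1 binding a fluorescein labelled alphaIIb integrin peptide tracer; top concentration of the series differs between compounds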)). Conditions: CIB1-GST / FITC-alphaIIb peptide fluorescence polarization; series mostly up to 114 µM; activity change, negative = inhibition: at the top concentration.
Sequence of Calcium and integrin-binding protein 1 (Homo sapiens) (Q99828 whole entry, looked up): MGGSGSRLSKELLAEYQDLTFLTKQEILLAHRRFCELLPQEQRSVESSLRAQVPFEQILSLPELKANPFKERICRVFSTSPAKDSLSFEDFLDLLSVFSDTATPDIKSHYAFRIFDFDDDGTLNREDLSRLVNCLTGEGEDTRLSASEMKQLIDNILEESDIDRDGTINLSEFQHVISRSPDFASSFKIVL
Summary of the method: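 Fluorescence polarization competition: CIB1-GST (1 uM final) preincubated with compound 15 min at room temperature, then FITC-labeled alphaIIb peptide (100 nM final) added for another 15 min. Polarization read at Ex 480/Em 540.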
On the % scale 0 is the no-effect control and ±100 the full control effect.

SMILES	activity change, negative = inhibition
CC1(C)CC[C@]2(C(=O)O[C@@H]3O[C@H](CO)[C@@H](O)[C@H](O)[C@H]3O)CC[C@]3(C)C(=CCC4[C@@]5(C)CC[C@H](O[C@@H]6O[C@H](C(=O)O)[C@@H](O)[C@H](O[C@@H]7O[C@H](CO)[C@H](O)[C@H](O)[C@H]7O)[C@H]6O)C(C)(C)C5CC[C@]43C)C2C1 (some centres not stated)	-4.49% [at 30.2 µM] (inactive)
C=C[C@H]1[C@H](O[C@@H]2O[C@H](CO)[C@@H](O)[C@H](O)[C@H]2O)OC=C(C(=O)OC)[C@H]1CCOC(=O)c1cc(O)c(O)c(O)c1	0.657% [at 57.7 µM] (inactive)
C/C=C/c1cc(OC)c2c(c1)[C@@H](C)[C@@H](c1ccc(O)c(OC)c1)O2	-4.69% [at 57.7 µM] (inactive)
CC(NC(=O)CCc1nc2ccccc2c(=O)[nH]1)c1ccccc1 (configuration not stated)	0.0652% (inactive)
Cn1ncnc1COc1nn2c(-c3cc(F)ccc3F)nnc2cc1C(C)(C)C	-2.94% (inactive)
Cc1cccc(/C=N/Nc2cc(N3CCOCC3)n3nc(-c4ccncc4)cc3n2)c1	-2.65% (inactive)
CC1=CC(=O)C2C(C)(C)CCC[C@]2(C)[C@H]1CO (some centres not stated)	-5.8% (inactive)
CC(C)C(C(=O)N(C)C(C)C(N)=O)N(C)C(=O)C1CCCN1C(=O)/C=C/C=C/C(O)C(C)O (configuration not stated)	-1.2% [at 57.7 µM] (inactive)
CC(C)(O)c1ccc2c(c1)C(O)C[C@H]1[C@](C)(C(=O)O)CCC[C@]21C (some centres not stated)	0.881% [at 57.7 µM] (inactive)
COc1cc2nc(N3CCC(N4CCCCC4)CC3)nc(NC3CCCCCC3)c2cc1OC	6.28% (inactive)
COc1cc2c3c(cc4ccccc4c3c1O)NC2=O	-12.8% (inactive)
CC1OC(OC2C(C)OC(OC3C(OC(=O)C45CCC(C)(C)CC4C4=CCC6C7(C)CCC(OC8OC(C(=O)O)C(O)C(O)C8OC8OC(CO)C(O)C(OC9OC(C)C(O)C(O)C9O)C8O)C(C)(CO)C7CCC6(C)C4(C)CC5)OC(CO)C(O)C3O)C(O)C2O)C(O)C(O)C1O (configuration not stated)	-1.29% [at 12.4 µM] (inactive)
NCc1ccc(Nc2ncc(F)c(Nc3ccccc3)n2)cc1	-4.3% (inactive)
C[C@@H]1C[C@@H]2O[C@H]2/C=C\C=C\C(=O)Cc2c(Cl)c(O)cc(O)c2C(=O)O1	-16.8% [at 57.7 µM] (inactive)
COC(=O)[C@H](O)[C@H]1C(C)(C)[C@H](OC(=O)C(C)C)[C@@]2(O)C(=O)[C@]1(C)C1CC[C@]3(C)C(CC(=O)O[C@H]3c3ccoc3)[C@]13O[C@@H]32 (some centres not stated)	4.66% [at 30.2 µM] (inactive)
Cc1noc(=O)c2ccc(NC(=O)C(O)(CC(C)(C)c3cccc4c3OCC4)C(F)(F)F)cc12 (configuration not stated)	-2.28% (inactive)

SMILES	activity change, negative = inhibition
CC(C)C1=CC2C(CC[C@]2(C)O)[C@](C)(O)CC1 (some centres not stated)	1.2% (inactive)
CC1(C)C2CC=C(COC3OC(COC4OCC(O)(CO)C4O)C(O)C(O)C3O)C1C2 (configuration not stated)	4.6% [at 57.7 µM] (inactive)
CC(O)/C=C/C1OC(=O)CC1Nc1ccc(C(=O)O)cc1 (configuration not stated)	-6.58% (inactive)
c1ccc(-c2ncc(CN3CCN(c4ncccn4)CC3)[nH]2)cc1	0.649% (inactive)
CC(=O)OCC1(O)CCC2C(COC3OC(CO)C(O)C(O)C3OC(=O)/C=C/c3ccc(O)cc3)=COC(OC(=O)CC(C)C)C21 (configuration not stated)	-0.45% [at 30.2 µM] (inactive)
C[C@H]1CC[C@@H]2N(C1)C[C@@H]1[C@H]([C@@H](O)[C@H](O)[C@]3(O)[C@H]1C[C@@]14OC5(O)[C@@H](C[C@@H](O)[C@@H]31)[C@]4(C)CC[C@@H]5O)[C@]2(C)O	-3.55% [at 57.7 µM] (inactive)
CN1CCN(C(=O)c2ccc3cc(CCNc4ncnc5ccc(C#N)cc45)ccc3c2)CC1	0.38% (inactive)
CC(C)c1cc(C(=O)N2CC[C@@H](NC(=O)C3CC3)C2)n[nH]1	3.44% (inactive)
O=C(O)COCCN1CCN([C@H](c2ccccc2)c2ccc(Cl)cc2)CC1	-7.68% (inactive)
C[C@H](CCC(=O)O)[C@H]1CC[C@H]2[C@@H]3C[C@H](O)[C@@H]4C[C@H](O)CC[C@]4(C)[C@H]3CC[C@]12C	0.928% (inactive)
COC(=O)CCSCc1ccc(-c2onc(C)c2NC(=O)OC(C)c2ccccc2Cl)cc1 (configuration not stated)	1.95% (inactive)
CC1=CC2/C=C(\C)CC[C@@H](O)[C@@H](O)[C@@H]3O[C@@H]3C(=O)[C@]23C(=O)N[C@@H](CC(C)C)[C@@H]3[C@@H]1C (some centres not stated)	1.94% [at 57.7 µM] (inactive)
COC(=O)C[C@H]1[C@]2(C)C3=C(C)[C@H](c4ccoc4)C[C@H]3O[C@@H]2[C@H](OC(C)=O)C2[C@](C)(C(=O)OC)C=CC(=O)[C@@]21C (some centres not stated)	0.407% [at 57.7 µM] (inactive)
CC1CCC2C(C(=O)O)=COC(O[C@@H]3O[C@H](CO)[C@@H](O)[C@H](O)[C@H]3O)C12 (some centres not stated)	-13.5% [at 57.7 µM] (inactive)
CC(C)(C#N)c1ccc(N2C(=O)OCc3cnc4ccc(-c5cnc6ccccc6c5)cc4c32)cc1	7.14% (inactive)
CC1(c2nc3c(C(N)=O)cccc3[nH]2)CCCN1 (configuration not stated)	-0.91% (inactive)
